Experimental findings from PubChem BioAssay are described below.

Each structure is given as a SMILES string. Inconclusive results are not listed. The source made the active and inactive calls. No cut-off is given here; in the data, nearly all actives have AC50 up to about 26 µM.

A short description of one assay: viability loss in pontine glioma line – cell-based, SU-DIPG-XXV, MIPE5.0, CellTiter-Glo, qHTS, dose response (AID 1347065).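 Note: cells exposed to compound for 48 hours before ATP readout.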 Conditions: CellTiter-Glo ATP luminescence.
As for `Cc1cccc(Nc2nc(N[C@@H]3CCCC[C@@H]3N)ncc2C(N)=O)c1`, the AC50 was 18.6 µM (active).
Same read-out and setting: then `CN1C(=O)c2sccc2N(C)c2nc(Nc3ccc(S(N)(=O)=O)cc3)ncc21`, with 3.72 µM (active).
As to `CCN(CC)C(=O)Cc1csc(NS(=O)(=O)c2cccc(Cl)c2C)n1`, the call was inactive.
As for `CC1=C2[N-][C@H]([C@H](CC(N)=O)[C@@]2(C)CCC(=O)NC[C@@H](C)OP(=O)([O-])O[C@H]2[C@@H](O)[C@@H](n3cnc4cc(C)c(C)cc43)O[C@@H]2CO)[C@]2(C)N=C(C(C)=C3N=C(C=C4N=C1[C@@H](CCC(N)=O)C4(C)C)[C@@H](CCC(N)=O)[C@]3(C)CC(N)=O)[C@@H](CCC(N)=O)[C@]2(C)CC(N)=O.O.[Co+2]`, the compound was called inactive.
For `COc1ccc2c(c1)[C@]1(C[C@H]1c1ccc3c(/C=C/c4ccc(CN5C[C@@H](C)O[C@@H](C)C5)cc4)n[nH]c3c1)C(=O)N2`, the AC50 is 0.0417 µM (active).
The same measure, in the same setting: for `Cc1noc(-c2ccc(-c3ccc(C4(C(=O)O)CC4)cc3)cc2)c1NC(=O)O[C@H](C)c1ccccc1` the value was 23.5 µM (active); for `COc1ccc(Oc2cc(NCCC(F)(F)F)c3ncc(-c4ccc(C(=O)NC5CC5)c(C)c4)n3n2)c(F)c1F`, 0.372 µM (active); for `COc1ncc(Nc2ncc(C(C)N3CCN(S(C)(=O)=O)CC3)cc2-c2nc(C)nc(N)n2)cc1F` (stereo not drawn), 0.235 µM (active).
On to `Cc1nc2ccc(-n3ncc(C(=O)c4cc5ccccc5[nH]4)c3N)cc2[nH]1`, for which the AC50 was 0.833 µM (active).
`CCn1nc(C2CCN(C(=O)CCO)CC2)nc1-c1cnc(N)c(-c2nnc(C(C)(C)C)o2)n1`: the half-maximal activity concentration (AC50) is 2.09 µM (active).
Still for that read-out and setting: then `CC(C)Oc1ccc(-c2nc(-c3cccc4c3CC[C@@H]4NCCO)no2)cc1C#N`, with 16.6 µM (active).
The same measure, in the same setting: for `CON(C)C(=O)N1N=C(c2cc(F)ccc2F)S[C@@]1(CCCN)c1ccccc1` the value was 0.00934 µM (active).
Same read-out and setting: for `COc1ccc(Cl)c(Nc2nc3ccccc3nc2NS(=O)(=O)c2cccc(NC(=O)C(C)(C)N)c2)c1` the value was 10.5 µM (active).

The nature of the next assay: JHH-DIPG-1 glioma cell viability, MIPE5.0 library, CellTiter-Glo luminescence, qHTS (AID 1347067).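 Note: cells exposed to compound for 48 hours before readout.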 Conditions: JHH-DIPG-1 glioma viability, CellTiter-Glo ATP luminescence. On the technique in general: In ATP-based viability assays light output follows the ATP content of the culture.
As for `Cn1cc(-c2nc(N[C@@H]3CCCC[C@@H]3N)c(F)c3c2C(=O)NC3)cn1`, the result was inactive.
As to `CCN(c1cc(C#CCN2CCOCC2)cc(C(=O)NCc2c(C)cc(C)[nH]c2=O)c1C)C1CCC(N(C)CCOC)CC1` (stereo not drawn), the call was inactive.
On the same count and under the same terms, for `CNCCN(C)Cc1cn[nH]c1-c1ccc(OC2CC(OCCC3CCOCC3)C2)cc1` (stereo not drawn) the value was “inactive”; for `CS(=O)(=O)Nc1cc2occ(NC=O)c(=O)c2cc1Oc1ccccc1`, “inactive”.
The same measure, in the same setting: for `Cc1c(F)cc(C(=O)NC2CC2)cc1-c1ccc(C(=O)NCC(C)(C)C)cn1` the value was “inactive”; for `C[C@@H]1O[C@@H](O[C@@H]2\C=C/C=C\C=C/C=C\C[C@H](C)OC(=O)/C=C\[C@H]3O[C@@H]3C[C@H](O)C[C@]3(O)C[C@@H](O)[C@@H](C(=O)O)[C@H](C2)O3)[C@H](O)[C@H](N)[C@@H]1O`, “inactive”.
Take `NC(=O)c1nc(F)c[nH]c1=O`: the call was inactive.
Regarding `Fc1ccc(-c2csc3ncnc(NCc4ccc5c(c4)OCO5)c23)cc1`, the AC50 was 18.6 µM (active).
On the same count and under the same terms, then `O=C(CCCCCCNC(=O)c1cnc(N(c2ccccc2)c2ccccc2Cl)nc1)NO`, with 7.42 µM (active).
For the compound `C[C@@H]1CN(CC(=O)N2CC(C)(C)c3ncc(Cc4ccc(F)cc4)cc32)[C@@H](CN2CCOC[C@H]2C)CN1`, the compound was classed as inactive.
In the case of `O=S(=O)(c1cccc2c(I)cccc12)N1CCCNCC1`, the call was inactive.
Take `CNC(=O)[C@H](Cc1c[nH]c2ccccc12)NC(=O)[C@@H](CC(=O)NO)CC(C)C`: the compound was called inactive.
For `CCn1c(=O)c(-c2ccc(-c3cncc(C)n3)cc2Cl)cc2cnc(NCCC3CCN(C)CC3)nc21`, the result was inactive.
The same measure, in the same setting: then `O=C(Nc1cccc(C(F)(F)F)c1)Nc1cc(S(=O)(=O)NC2CC2)ccc1-c1ccsc1`, with “inactive”; and `Cn1cc(-c2ccc3c(c2)CCN3C(=O)Cc2cccc(C(F)(F)F)c2)c2c(N)ncnc21`, with “inactive”.

The AC50 is the concentration giving half of the maximal activity seen.
